Assay [1] has as its target Aldehyde dehydrogenase, mitochondrial (Homo sapiens) (UniProt P05091). As to the kind of experiment: qHTS for Inhibitors of the Aldehyde Dehydrogenase Family (ALDH2) Confirmatory screens (AID 2061303; active means well fitted inhibition curve with a large enough effect; title and protocol of this record describe different tests; further: nearly all actives have a fitted effect of over 45% in size; further: potency means the concentration at half of the fitted maximal effect).
Assay [2] in a line: qHTS for Inhibitors of the Aldehyde Dehydrogenase Family (ALDH1A2, ALDH1A3, ALDH2, ALDH3A1) (AID 2061307). Further: nearly all actives have a fitted effect of over 50% in size. A general note: Quantitative high-throughput screening tests each substance at several concentrations.
In assay [3] the target is Aldehyde dehydrogenase, mitochondrial (Homo sapiens) (UniProt P05091). The assay can be described thus: qHTS for Inhibitors of the Aldehyde Dehydrogenase Family (ALDH2) Primary screen (AID 2061308). Further: nearly all actives have a fitted effect of over 55% in size. Further: potency means the concentration at half of the fitted maximal effect.
The target of assay [4] is Retinal dehydrogenase 2 (Homo sapiens) (UniProt O94788). As to the kind of experiment: qHTS for Inhibitors of the Aldehyde Dehydrogenase Family (ALDH1A2) Confirmation screens (AID 2061314). Further: nearly all actives have a fitted effect of over 65% in size. Further: potency means the concentration at half of the fitted maximal effect.
For assay [5], the target named is Retinaldehyde dehydrogenase 3 (Homo sapiens) (UniProt P47895). As to the kind of experiment: qHTS for Inhibitors of the Aldehyde Dehydrogenase Family (ALDH1A3) Primary screen (AID 2061315). Further: potency means the concentration at half of the fitted maximal effect.
The target in assay [6] is Aldehyde dehydrogenase 1A1 (Homo sapiens) (UniProt P00352). As to the kind of experiment: qHTS for Inhibitors of the Aldehyde Dehydrogenase Family (ALDH1A1) Confirmatory screens (AID 2061316). Further: nearly all actives have a fitted effect of over 65% in size. Further: potency means the concentration at half of the fitted maximal effect.
Assay [7] in a line: BET inhibitor-based combinations targeting novel dependencies in MECOM-rearranged (r) AML: SET-2 cell line (AID 2202231).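 Further: plate controls were DMSO treated cells for no effect and wells without cells for full effect; nearly all actives have a fitted effect of over 35% in size.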 To be noted: SET-2 AML cells viability, CellTiter-Glo luminescence, 48 h; viability: active compounds read low, series mostly up to about 46 µM. Summed up: (§1)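 A 48 hr incubation preceded viability reading by CellTiter-Glo, with 15 min room-temperature development. Dose series had 11 points; normalization used DMSO and empty wells; AUC was computed and mean-centered per line as Z-AUC.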
(In general: Cellular ATP, detected with luciferase, serves as a proxy for viable cell number.)

Assay [8] is described as follows: BET inhibitor-based combinations targeting novel dependencies in MECOM-rearranged (r) AML: OCI-AML3 cell line (AID 2202232).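 Further: series mostly up to about 46 µM; plate controls were DMSO vehicle wells for no effect and wells without cells for full effect; nearly all actives have a fitted effect of over 35% in size.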 Conditions: Potency: OCI-AML3 viability. Summed up:
as §1

Assay [9] in a line: BET inhibitor-based combinations targeting novel dependencies in MECOM-rearranged (r) AML: MV-4-11 cell line (AID 2202233). Further: potency means the concentration at half of the fitted maximal effect; nearly all actives have a fitted effect of over 45% in size. A digest of the protocol: (§2)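 Each compound is tested in an 11-point concentration series against 500 seeded cells/well for 48 hr. The luminescent viability signal is normalized to DMSO and blank wells, then reduced to AUC and a cell-line-centred Z-AUC.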

Assay [10] is described as follows: BET inhibitor-based combinations targeting novel dependencies in MECOM-rearranged (r) AML: HNT-34 cell line (AID 2202234).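 Further: plate controls were vehicle wells for no effect and cell-free wells for full effect; nearly all actives have a fitted effect of over 35% in size.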 A digest of the protocol:
as §2

Assay [11] is described as follows: BET inhibitor-based combinations targeting novel dependencies in MECOM-rearranged (r) AML: UCSD-AML1 cell line (AID 2202235).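 Further: series mostly up to about 46 µM; plate controls were DMSO vehicle wells for no effect and blank wells for full effect; nearly all actives have a fitted effect of over 40% in size.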 Summed up:
as §2

Assay [12] is described as follows: BET inhibitor-based combinations targeting novel dependencies in MECOM-rearranged (r) AML: AML-191 cell line (AID 2202236;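 further: plate controls were vehicle wells for no effect and wells without cells for full effect; nearly all actives have a fitted effect of over 35% in size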). Summed up: as §1
The nature of assay [13]: BET inhibitor-based combinations targeting novel dependencies in MECOM-rearranged (r) AML: AML-194 cell line (AID 2202237;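 further: plate controls were vehicle wells for no effect and wells without cells for full effect; nearly all actives have a fitted effect of over 40% in size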). Summed up: as §1

SMILES strings stand for the structures. Inconclusive results are not listed. Values without a mark were called inactive. Activity calls are given as the source filed them. Unless noted, the call rests on the fitted dose curve; in most records, active means well fitted curve in the direction sought with a large enough effect; inconclusive means small, poorly fitted or top-dose-only effect, or another doubt; inactive means no such curve, though single readings can be large; an effect the other way counts as inactive or inconclusive.

Turning to `N=c1c2c(ncn1-c1ccccc1)Oc1ccc3ccccc3c1C2c1ccc2c(c1)OCCO2` (stereo unspecified), the Potency entry in assay [1], in assay [2], in assay [3], in assay [4], in assay [5] and in assay [6] was “inactive” throughout.

Regarding `CN(Cc1ncc[nH]1)c1ncnc2ccc(-c3ccc4c(c3)OCO4)cc12`, the Potency result in assay [1], in assay [2], in assay [3], in assay [4], in [5] and in [6] was “inactive” each time.

As for `O=C1NS(=O)(=O)c2cc(Br)ccc21`, the Potency entry in [1], in assay [2], in assay [3], in assay [4], in assay [5] and in assay [6] was “inactive” each time.

As for `O=C(O)CSc1cc(NS(=O)(=O)c2ccc(Br)cc2)c2ccccc2c1O`, the Potency in assay [1] was 1.79 µM (active); in assay [3], 7.08 µM (active); in assay [4], 0.4 µM (active); in assay [5], 0.631 µM (active); in [6] it was 0.565 µM (active). Also, in assay [2], the Potency result was “inactive”.

As for `COc1cc(/C=C/C(=O)OC[C@H]2O[C@H](O[C@]3(CO)O[C@H](CO)[C@@H](O)[C@@H]3O)[C@H](O)[C@@H](O)[C@@H]2O)cc(OC)c1O`, the Potency result in assay [1], in assay [2], in [3], in assay [4] and in assay [6] was “inactive” throughout.

Turning to `Cc1ccc(OCCn2c(CCNC(=O)c3cccnc3)nc3ccccc32)cc1`, the Potency result in assay [1], in assay [2], in assay [3], in assay [4], in assay [5] and in assay [6] was “inactive” each time.

Regarding `O=C(Nc1cccc([S+](=O)([O-])Nc2ccccc2F)c1)c1ccccc1`, the Potency result in [1], in assay [2], in assay [3], in [4], in [5] and in assay [6] was “inactive” throughout.

On to `O=C1CC(c2ccccc2)Cc2[nH]c(=O)c(-c3nc(-c4ccc(F)cc4)cs3)cc21` (stereo unspecified), for which the Potency entry in [1], in assay [2], in assay [3], in [4] and in [5] was “inactive” each time.

Consider `COc1cccc(CCC(=O)NCCc2nc3ccccc3n2CCOc2ccc(C)cc2)c1`, for which the Potency result in [1], in assay [2], in assay [3], in [4] and in assay [5] was “inactive” in each case. In addition, the Potency in assay [6] is 6.34 µM (active).

As to `O=C(Nc1ccc2ccccc2c1)Nc1nnc(-c2cccnc2)s1`, the Potency result in assay [1], in assay [2], in assay [3] and in assay [5] was “inactive” throughout. Besides, the Potency in assay [4] is 12.7 µM (active).

Consider `O=C(O)c1ccccc1OC1=NS(=O)(=O)c2ccccc21`, for which the Potency entry in assay [1], in [2], in [3], in [4], in assay [5] and in assay [6] was “inactive” throughout.

As to `O=c1c2ccccc2nc2sc(Nc3cccc(N4CCNCC4)c3)nn12`, the Potency result in assay [1], in assay [2], in assay [3] and in [5] was “inactive” in each case. Moreover, the results for the Potency in [4] and in [6] were 10.1 µM (active) and 12.7 µM (active), respectively.

On to `S=C(Nc1cc(Cl)ccn1)N1CCN(c2cccc(Cl)c2Cl)CC1`, for which the Potency in assay [1] was 15.8 µM (active); in assay [2], 3.98 µM (active); in assay [4] it was 25.2 µM (active); in assay [6] it was 3.18 µM (active). The Potency result in [3] and in assay [5] was “inactive” throughout.

On to `O=C1c2ccccc2C(=O)N1Cc1cccnc1`, for which the Potency entry in assay [1], in [2], in [3], in [4], in assay [5] and in [6] was “inactive” each time.

As for `CCCCNc1nc(C#N)nc(Nc2ccccc2)n1`, the results for the Potency in assay [1] and in assay [2] were 2.51 µM (active) and 0.501 µM (active), respectively. The Potency result in assay [3], in [4] and in assay [5] was “inactive” each time.

Regarding `Cc1cnc(-c2ccccc2C(F)F)nc1NCc1ccc(-n2ccnn2)cc1`, the Potency in assay [1] is 25.1 µM (active); in assay [2], 4.47 µM (active). In addition, the Potency result in assay [3] and in assay [5] was “inactive” each time.

In the case of `COc1ccccc1-c1no[n+]([O-])c1C#N`, the Potency entry in [1], in [3], in [5] and in [6] was “inactive” in each case. The Potency in assay [2] was 3.18 µM (active).

With `CC(C)(C)OC(=O)N1CCN(c2ccc(NCc3coc(-c4ccc(C#N)cc4)c3)cc2)CC1`, the Potency in assay [1] was 0.798 µM (active); in assay [3] it was 2 µM (active); in assay [6] it was 3.57 µM (active). Besides, the Potency result in assay [2] and in [5] was “inactive” each time.

For the molecule `Cc1nc(C2=NC(c3ccccc3Cl)C3=C(CCCC3=O)N2)cs1` (stereo unspecified), the Potency result in [1], in [2], in [3] and in assay [5] was “inactive” each time.

Turning to `CC(C)N1CCc2c(sc(NC(=O)C(F)(F)F)c2-c2nc3ccccc3s2)C1`, the Potency in [1] was 11.3 µM (active); in assay [2], 8.96 µM (active); in assay [3], 31.6 µM (active); in assay [6], 5.65 µM (active).

For `COc1cccc(CNc2ccc(S(=O)(=O)Nc3ccc(C4CCNCC4)cc3)cc2)c1O`, the Potency entry in assay [1], in assay [2], in [3] and in [5] was “inactive” in each case.

`Cc1cc(N[S+](=O)([O-])c2cc3c(cc2Cl)NC(=O)CO3)ccc1Cl`: the Potency entry in assay [1], in assay [2], in [3], in assay [5] and in [6] was “inactive” each time.

For `Cc1cc2c(s1)c1cnn(Cc3ccc(-n4cncn4)cc3)c(=O)c1n2C`, the values for the Potency in assay [1], in assay [2] and in assay [6] were 25.1 µM (active), 14.1 µM (active) and 11.3 µM (active), respectively. The Potency entry in assay [3] and in assay [5] was “inactive” each time.

On to `Cc1cc(N[S+](=O)([O-])c2ccc(NC(=O)Cc3ccc4nccnc4c3)cc2)no1`, for which the Potency entry in [1], in [2], in assay [3] and in [5] was “inactive” each time.

With `N[C@@H](CO)C(=O)Nc1ccc(Cl)cc1C(=O)c1ccc[nH]1`, the Potency result in [1], in [2], in [3] and in assay [5] was “inactive” throughout.

Take `N[C@@H](CC(=O)O)C(=O)Nc1ccc(Cl)cc1C(=O)c1ccc[nH]1`: the Potency entry in assay [1], in [2], in [3], in assay [5] and in assay [6] was “inactive” in each case.

As for `Cn1nnnc1Sc1ncnc2scc(-c3cccc(Br)c3)c12`, the Potency result in [1], in [2], in assay [3], in [5] and in assay [6] was “inactive” throughout.

The term viability denotes a read-out of living cells in per cent, often relative to untreated cells. On to `COc1ccc(-n2cnc3cc(C(=O)N4CCCCC4)ccc32)cc1`, for which the Potency entry in [1], in assay [2], in assay [3], in assay [5], in assay [6] and in [8] was “inactive” throughout. Also, the Potency result in [10], in [11], in [12] and in assay [13] was “inactive” each time. The viability in assay [7] was 112%. The Potency in [9] was 18.6 µM (active).

With `CN1CCN(c2cccc(Nc3nn4c(=O)c5ccc(F)cc5nc4s3)c2)CC1`, the Potency entry in assay [1], in assay [2], in assay [3] and in assay [5] was “inactive” in each case.

As for `FC(F)(F)c1cnc(N2CCN(C(=S)Nc3cc(Cl)ccn3)CC2)c(Cl)c1`, the Potency in assay [1] is 7.12 µM (active); in [2], 5.65 µM (active); in [3] it was 12.6 µM (active); in [6], 2.52 µM (active). The Potency entry in assay [5] was “inactive”.

(Values after PubChem BioAssay (NCATS).)
